Data: PubChem BioAssay
Records with an inconclusive call do not appear. Active and inactive are the calls of the source.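 Rule for the calls, unless noted: active = cell viability at or below a set limit in both duplicate runs, the limit being the all-compound median minus 4 SD (cut at about 23% in these data, passing the limit was not always enough); inconclusive = no clear call, values can overlap the other calls; inactive = the rest.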

Legend:
[1] = Her2 expression decrease, cell viability multiplex – SKBR3 breast tumor cells, AlphaScreen, ATP viability, primary screen (AID 461;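 active = Her2 level under about 52% in both replicate screens, with viability over 70% of control, limit read from the data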;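 for Her2 level: lower value means less Her2 protein in the cells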;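 for viability: percent of carrier control wells set as 100% viability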); details: SKBR3 Her2 protein level, 18-24 h, measured here: SKBR3 viability, ATP luminescence, at 10 µM
[2] = biological target: Receptor tyrosine-protein kinase erbB-2 (Homo sapiens) (UniProt P04626); test: as above; details: 18-24 h, at 10 µM, stronger effect = lower value
[3] = reduced viability of SK-BR-3 breast cancer cells – cell-based, 24 h, human, pilot screen (AID 572;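 active = viability at or below 10% of carrier control in both of two separate runs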;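 note: compound exposure lasted between 18 and 24 h rather than exactly 24 h; 100% = carrier-treated control wells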); details: SK-BR-3 viability, CellTiter-Glo luminescence, at 10 µM, stronger effect = lower value
[4] = HUVEC growth inhibition – cell-based, human, primary screen (AID 575;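 active = viability at or below 30% in both replicate assays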;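 note: 100% = median of untreated cell wells with 0.1% DMSO on each plate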); details: HUVEC proliferation, CellTiter-Glo luminescence, 72 h; at 10 µM; stronger effect = lower value
[5] = H69AR cell proliferation blockers – human, duplicate replicates, primary screen (AID 580;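 active = viability at or under a set limit in both replicates, limit being median viability minus 3 SD, cut at about 48% in these data, passing the limit was not always enough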;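 note: 100% = mean luminescence of untreated wells and 0% = no signal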); details: H69AR lung tumor cells viability, ATP luminescence, 72 h; at 10 µM; stronger effect = lower value
[6] = MRP1 drug-resistance reversers in H69AR cells – cell-based, doxorubicin co-treatment, pilot screen (AID 601;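 active = viability loss from added drug above about 55%, and viability with drug at most 40%, in both replicates, limit read from the data, passing the limit was not always enough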); details: CellTiter-Glo, 72 h, at 10 µM; for differential viability (reversal): stronger effect = higher value
[7] = yeast transport mutant growth inhibition pilot in 384-well plates, post-Golgi transport modulator project (AID 636; in the data active = inhibition above about 31%); details: absorbance 615 nm, about 18 h, stronger effect = higher value
[8] = growth suppression of yeast trafficking mutant, preliminary HTS, modulators of trafficking downstream of Golgi apparatus project, 1536-format plate, OD 615 nm (AID 637; in the data active = inhibition above about 30%); details: yeast transport mutant growth, absorbance 615 nm, 18 h; stronger effect = higher value
[9] = S. cerevisiae growth inhibition in permissive medium (OD615), pilot counter-assay for S. cerevisiae lifespan shortening project, permissive growth control (AID 705;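 active = growth inhibition above 25% in both replicates, a cutoff set 3 SD above the mean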); details: OD615, 24 h, at 10 µM, stronger effect = higher value
[10] = S. cerevisiae growth inhibition in restrictive medium, OD615, pilot screen, restrictive growth control, yeast lifespan reduction project (AID 706;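 active = growth inhibition above a set limit, 3 SD over mean compound inhibition, in both replicates, cut at about 43% in these data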;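 note: modified DeaD lifespan yeast strain shifted to restrictive glucose medium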); details: OD615, 48 h, at 10 µM, stronger effect = higher value
[11] = doxorubicin toxicity protection in MRP-1 cells – H69AR cells, CellTiter-Glo, duplicate, MRP-1 activator project, pilot screen (AID 807;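 active = viability increase at or above a cutoff of the median across tested compounds plus 3 SD, cut at about 8.5% in these data, passing the limit was not always enough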;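 note: compound pretreatment 18-22 h then 72 h combined with doxorubicin; 0% = doxorubicin alone and 100% = vehicle without doxorubicin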); details: H69AR viability with doxorubicin, CellTiter-Glo luminescence; at 10 µM; stronger effect = higher value
[12] = viability of HCT116 without oncogenic beta-catenin – human colon tumor cells, pilot screen (AID 823); details: HCT116 beta-catenin knockout viability, CellTiter-Glo, 60 h; at 10 µM; stronger effect = lower value;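 note: 0% = wells killed by 20 µM Hyamine and 100% = untreated DMSO cell wells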
[13] = viability of PTEN-null HCT116 cells – cell-based, HCT116 clonal line, CellTiter-Glo, pilot screen (AID 824;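 active = viability at or below 27.92% in each of two runs, the all-compound median minus 4 SD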;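 note: 0% = 20 µM Hyamine control and 100% = vehicle cell control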); details: HCT116 PTEN-deleted viability, 60 h, at 10 µM, stronger effect = lower value
[14] = RAM pathway blockade in budding yeast – dse1pr::URA3 reporter, 5-FOA selection, pilot screen (AID 869;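 active = inhibition over a set limit, the all-compound mean plus 3 SD, in both replicate runs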;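 note: 0% = DMSO wells with no growth and 100% = 10 µM 1-NA-PP1 with full growth; RAM network block rescues cells from 5-FOA so hits raise OD615 growth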); details: S. cerevisiae dse1pr::URA3 5-FOA growth, OD615, 2 d; at 10 µM; stronger effect = higher value; strain carries analog-sensitive mutant Cbk1 kinase
[15] = RAM signaling pathway blockade in yeast – S. cerevisiae, Pdr1DBD-CYC8 efflux-inhibited sensitized strain, primary screen (AID 1298;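 active = RAM network inhibition above 8.4% in each of two replicates, 3 SD over the compound average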;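 note: 0% = DMSO untreated cells without growth and 100% = 10 µM 1-NA-PP1 full growth; higher means more yeast growth rescued from 5-FOA killing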); details: S. cerevisiae cbk1-as DSE1-URA3 strain, 5-FOA growth OD615, 2 d; at 50 µM; stronger effect = higher value
[16] = H69AR cells + 2 uM doxorubicin, measured here: viability with 2 uM doxorubicin, stronger effect = lower value
[17] = H69AR cells, compound alone cytotoxicity

Receptor tyrosine-protein kinase erbB-2 (Homo sapiens), sequence (P04626 whole entry, looked up): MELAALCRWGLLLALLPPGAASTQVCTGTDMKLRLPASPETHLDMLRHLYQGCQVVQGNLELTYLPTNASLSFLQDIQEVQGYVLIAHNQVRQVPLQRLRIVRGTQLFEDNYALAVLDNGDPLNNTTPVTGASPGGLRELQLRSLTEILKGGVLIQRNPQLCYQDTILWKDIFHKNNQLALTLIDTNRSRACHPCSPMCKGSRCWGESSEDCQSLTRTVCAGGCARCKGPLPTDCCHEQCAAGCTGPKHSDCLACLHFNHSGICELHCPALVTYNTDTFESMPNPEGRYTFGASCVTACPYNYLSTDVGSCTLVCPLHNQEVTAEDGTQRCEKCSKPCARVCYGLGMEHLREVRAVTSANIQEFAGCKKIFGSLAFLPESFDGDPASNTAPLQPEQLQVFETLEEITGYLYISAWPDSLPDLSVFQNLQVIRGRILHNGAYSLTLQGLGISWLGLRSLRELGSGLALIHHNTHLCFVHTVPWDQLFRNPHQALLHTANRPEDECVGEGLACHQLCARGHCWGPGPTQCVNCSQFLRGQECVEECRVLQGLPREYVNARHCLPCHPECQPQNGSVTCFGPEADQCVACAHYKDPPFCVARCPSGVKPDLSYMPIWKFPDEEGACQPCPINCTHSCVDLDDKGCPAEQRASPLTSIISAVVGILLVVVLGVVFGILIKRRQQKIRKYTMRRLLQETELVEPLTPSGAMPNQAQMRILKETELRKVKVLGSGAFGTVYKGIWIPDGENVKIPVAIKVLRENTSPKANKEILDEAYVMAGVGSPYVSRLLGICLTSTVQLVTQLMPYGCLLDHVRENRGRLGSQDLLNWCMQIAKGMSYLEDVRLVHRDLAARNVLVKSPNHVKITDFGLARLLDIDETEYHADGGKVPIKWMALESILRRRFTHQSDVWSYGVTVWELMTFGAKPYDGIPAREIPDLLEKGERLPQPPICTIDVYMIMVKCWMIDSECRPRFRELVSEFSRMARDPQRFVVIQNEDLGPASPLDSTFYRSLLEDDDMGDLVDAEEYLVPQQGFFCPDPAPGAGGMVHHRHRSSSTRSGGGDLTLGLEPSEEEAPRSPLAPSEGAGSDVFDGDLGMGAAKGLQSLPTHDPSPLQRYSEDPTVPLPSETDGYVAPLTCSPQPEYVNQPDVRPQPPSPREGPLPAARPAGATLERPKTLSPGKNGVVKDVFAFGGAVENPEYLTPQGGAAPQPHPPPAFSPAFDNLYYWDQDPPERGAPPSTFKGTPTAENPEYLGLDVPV

| Compound | viability [1] [%] | Her2 level [2] | viability [3] | viability [4] | viability [5] | differential viability (reversal) ([6]; H69AR cells + 2 uM doxorubicin) | viability [6, 16] [%] | viability [6, 17] [%] | inhibition [7] | inhibition [8] | growth inhibition [9] | growth inhibition [10] | viability increase [11] | viability [12] | viability [13] | inhibition [14] | RAM network inhibition [15] |
| --- | --- | --- | --- | --- | --- | --- | --- | --- | --- | --- | --- | --- | --- | --- | --- | --- | --- |
| COc1ccc(OC)c(NC(=O)CSc2nnc(Cc3cccn3C)n2-c2ccc(F)cc2)c1 | 81 | 90% (inactive) | 81% (inactive) | 62.7% (inactive) | 85.6% (inactive) | 7.76% (inactive) | 77.9 | 85.6 | 3.59% (inactive) | 0% (inactive) | 4.57% (inactive) | 16.1% (inactive) | -5.9% (inactive) | 97.1% (inactive) | 92% (inactive) | -0.57% (inactive) | 2.89% (inactive) |
| CCOC(=O)CN(C(=O)c1ccccc1)c1ccccc1C | 93 | 108% (inactive) | 93% (inactive) | 104% (inactive) | 109% (inactive) | 15.2% (inactive) | 94 | 109 | 0.78% (inactive) | -11% (inactive) | -12.9% (inactive) | 6.67% (inactive) | -0.66% (inactive) | 91.8% (inactive) | 94.2% (inactive) | 0.91% (inactive) | 1.96% (inactive) |
| COc1ccc(NC(=O)CSc2nnc(Cc3cccn3C)n2-c2ccc(F)cc2)cc1OC | 86 | 92.5% (inactive) | 86% (inactive) | 104% (inactive) | 94.7% (inactive) | 0.655% (inactive) | 94 | 94.7 | 0.38% (inactive) | 3.17% (inactive) | 3.84% (inactive) | 1.52% (inactive) | -3.01% (inactive) | 94.5% (inactive) | 94.2% (inactive) | 1.43% (inactive) | 2.95% (inactive) |
| CCOc1ccccc1N1Cc2cc(C)c(C)cc2C1 | 92.5 | 104% (inactive) | 92.5% (inactive) | 90.4% (inactive) | 88.1% (inactive) | -9.66% (inactive) | 97.7 | 88.1 | -6.27% (inactive) | -0.83% (inactive) | -16.8% (inactive) | -12.1% (inactive) | -2.58% (inactive) | 63.6% (inactive) | 59.3% (inactive) | 2.19% (inactive) | 2.05% (inactive) |
| CCCc1cc(C(=O)Nc2ccccc2SC)no1 | 86 | 90.5% (inactive) | 86% (inactive) | 104% (inactive) | 81.1% (inactive) | -3.34% (inactive) | 84.4 | 81.1 | 0.9% (inactive) | 5.67% (inactive) | -11.4% (inactive) | -21.2% (inactive) | -3.07% (inactive) | 100% (inactive) | 93.4% (inactive) | 0.2% (inactive) | 1.56% (inactive) |
| O=C1CN(c2nc3ccccc3n3cnnc23)CC(=O)N1CCc1ccccc1 | 91.5 | 100% (inactive) | 91.5% (inactive) | 104% (inactive) | 102% (inactive) | 12% (inactive) | 90.2 | 102 | -0.38% (inactive) | -1.17% (inactive) | -6.92% (inactive) | -3.06% (inactive) | 0.25% (inactive) | 102% (inactive) | 95.9% (inactive) | 3.38% (inactive) | 5.88% (inactive) |
| CCOC(=O)C1=C(C)Nc2nnnn2C1c1ccc(OC)c(Br)c1 (stereo not given) | 106 | 106% (inactive) | 106% (inactive) | 87.7% (inactive) | 93.3% (inactive) | -4.47% (inactive) | 97.8 | 93.3 | 5.07% (inactive) | 14.8% (inactive) | -8.85% (inactive) | 2.52% (inactive) | -2.62% (inactive) | 92% (inactive) | 90.7% (inactive) | 3.05% (inactive) | 0.79% (inactive) |
| O=c1[nH]c(SCc2ccc(F)cc2)nc2c1cnn2-c1ccc(F)cc1 | 69 | 106% (inactive) | 69% (inactive) | 70.7% (inactive) | 79.1% (inactive) | 38.2% (inactive) | 40.8 | 79.1 | 1.87% (inactive) | 12.3% (inactive) | -5.11% (inactive) | -7.31% (inactive) | -6.32% (inactive) | 39.8% (inactive) | 51.5% (inactive) | 1.02% (inactive) | 4.01% (inactive) |
| CN(CC(=O)N1CCCCC1)S(=O)(=O)c1cccc2cccnc12 | 99 | 104% (inactive) | 99% (inactive) | 91.5% (inactive) | 97.5% (inactive) | 1.62% (inactive) | 95.8 | 97.5 | -0.4% (inactive) | -1.8% (inactive) | -4.94% (inactive) | 9.9% (inactive) | -2.03% (inactive) | 94.6% (inactive) | 94.7% (inactive) | 0.26% (inactive) | 1.14% (inactive) |
| COC(=O)C(C#N)C(=C1C(=O)CC(C)(C)CC1=O)c1ccc(O)cc1 (stereo not given) | 90 | 92.5% (inactive) | 90% (inactive) | 96.5% (inactive) | 92% (inactive) | -3.63% (inactive) | 95.6 | 92 | 0.9% (inactive) | -1.17% (inactive) | -1.85% (inactive) | 0.91% (inactive) | 0.99% (inactive) | 97.5% (inactive) | 101% (inactive) | 1.16% (inactive) | 2.01% (inactive) |
